Compounds without any hit were thinned out: in the full panel of roughly 83,000, 20% have a hit.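 Compound tested at a single concentration for 48 hours in 96-well plates; a percent growth value below 10 was scored as active.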 Values without a mark were called inactive. Calls of active or inactive are those of the source.
These compounds were tested on MDA-MB-231 breast (assay: NCI-60 one-dose screen, 48 h (100 = growth as untreated, 0 = no growth, -100 = all killed)). Details: 10 µM unless noted.

Structure (SMILES)	growth
COC(=O)[C@@H](Cc1c[nH]c2ccccc12)NC(=O)/C=C/c1ccccc1	37.7%
COc1ccc(-c2ccc(-c3ccc(C(=N)N)s3)s2)cc1	-79.9% (active)
O=P(O)(O)C(O)(Cc1cccnc1)P(=O)(O)O	94.1%
O=C1OC(/C=C/c2ccccc2)=NC/1=C/c1ccccc1[N+](=O)[O-]	99%
N/C(=N\O)c1ncc(-c2ccc(C(F)(F)F)cc2)c(NC2CCCCCC2)n1	-66.3% [100 µM] (active)
Cc1cc(Nc2c3ccccc3nc3ccccc23)ccc1NS(C)(=O)=O	50%
COC(=O)[C@H](Cc1cn(C)cn1)NC(=O)[C@H](CC(C)C)NC(=O)Nc1cc(C(F)(F)F)cc(C(F)(F)F)c1	-94% [100 µM] (active)
N=C(N)c1ccc(-c2ccc(-c3cccs3)s2)cc1F	-74.1% (active)
O=C(Nc1cccc(Cl)c1)Nc1ccccc1Cl	73.8%
Cc1nn(-c2ccccc2)c2nc3c(nc12)C1=NCCN1C(c1ccc(Cl)cc1)N3 (centres undefined)	66.8%
COc1cc(OC)c(C(=O)/C=C/c2cccc(OC(C)=O)c2)cc1CC=C(C)C	77.6%
C[N+](C)(C)CCCCCCCCCC[N+](C)(C)C	83.6%
Cc1cc2nc(CN)[nH]c2cc1C	117%
CC(=O)C1CCC2C3CC(C)=C4CC(O)CCC4(C)C3CCC12C (centres undefined)	101%
N=C(N)c1ccc(-c2ccc(-c3ccco3)o2)cc1F	9.14% (active)
N#Cc1ccc(-c2ccc(-c3cccs3)o2)cc1F	82.2%
O=C(Nc1cccc(-n2ccc3c(NC(=O)c4ccccc4)nccc32)c1)c1ccc(Cl)c(Cl)c1	-53.9% (active)
COc1ccc2nc3ccccc3c(NCc3ccc(C)cc3)c2c1	33.6%

Structure (SMILES)	growth
COc1cc(OC)cc(-c2ccc(-c3ccc(C(=N)N)s3)s2)c1	-80.5% (active)
COc1ccc(-c2cc(-c3cc4ccccc4oc3=O)n(-c3ccccc3)n2)cc1	60.1%
O=C1c2cccc3cccc(c23)C(=O)N1CCCCCCCCCCN1C(=O)c2cccc3cccc(c23)C1=O	108%
O=C(CCCN1CCC(O)(c2ccc(Br)cc2)CC1)c1ccc(F)cc1	40.7%
O=C(c1ccc(OCCN2CCCCC2)cc1)c1c(-c2ccc(O)cc2)sc2cc(O)ccc12	72.2%
CCCCCc1c(C)[nH]c(/C=C2\N=C(c3ccc[nH]3)C=C2Oc2ccc(OC)cc2)c1C	-71.2% [100 µM] (active)
ClCCn1cnc2c(SCc3ccccc3Cl)ncnc21	66.5%
O=C(N/N=C/c1ccc([N+](=O)[O-])o1)c1ccc(O)cc1	57.9%
CCS(=O)(=O)Nc1cccc(Nc2c3cccc(C)c3nc3c(C)cccc23)c1OC	59.9%
CCN(C(=O)CCl)C(C)(C)C(SSSC(c1ccc(Cl)cc1)C(C)(C)N(CC)C(=O)CCl)c1ccc(Cl)cc1 (centres undefined)	73.7%
CCOC(=O)C(CCCCC(NC(C)=O)(C(=O)OCC)C(=O)OCC)(NC(C)=O)C(=O)OCC	111%
COc1ccc(-n2nc(C(=O)Nc3ccc(F)cc3)nc2-c2cc(OC)c(OC)c(OC)c2)cc1	93.9%
ClC1=NC(Cl)C(Cl)=N/C1=N\c1ncn[nH]1 (centres undefined)	72.7%
COc1cc2c(cc1OC)-c1cc(OC)c(OC)cc1C(CN(C)C)C2 (centres undefined)	39.7% [100 µM]
Oc1ccc(-c2nnc3c4[nH]ccc4ncn23)cc1	92%
COc1ccc(/C=N/NC(N)=S)c(OC)n1	110%
CC(C)(C)c1cc(C[P+](c2ccccc2)(c2ccccc2)c2ccccc2)cc(C(C)(C)C)c1O	27.9%
FC(F)(F)c1cc(-c2nnc3n2N=C(Cl)CS3)cc(C(F)(F)F)c1	112%

What follows are compounds tested on RXF 393 renal in the same assay as above. Details: 10 µM unless noted.

Structure (SMILES)	growth
COC(=O)[C@@H](Cc1c[nH]c2ccccc12)NC(=O)/C=C/c1ccccc1	-25.6% (active)
NNc1ccc(S(N)(=O)=O)cc1	105%
COc1ccc(-c2ccc(-c3ccc(C(=N)N)s3)s2)cc1	-57.5% (active)
O=P(O)(O)C(O)(Cc1cccnc1)P(=O)(O)O	101%
O=C1OC(/C=C/c2ccccc2)=NC/1=C/c1ccccc1[N+](=O)[O-]	116%
N/C(=N\O)c1ncc(-c2ccc(C(F)(F)F)cc2)c(NC2CCCCCC2)n1	-67% [100 µM] (active)
Cc1cc(Nc2c3ccccc3nc3ccccc23)ccc1NS(C)(=O)=O	35%
COC(=O)[C@H](Cc1cn(C)cn1)NC(=O)[C@H](CC(C)C)NC(=O)Nc1cc(C(F)(F)F)cc(C(F)(F)F)c1	-89.3% [100 µM] (active)
N=C(N)c1ccc(-c2ccc(-c3cccs3)s2)cc1F	-92.6% (active)
O=C(Nc1cccc(Cl)c1)Nc1ccccc1Cl	117%
CCCCCCCCCCCCCC	112%
Cc1nn(-c2ccccc2)c2nc3c(nc12)C1=NCCN1C(c1ccc(Cl)cc1)N3 (centres undefined)	70%
C[N+](C)(C)CCCCCCCCCC[N+](C)(C)C	101%
Cc1cc2nc(CN)[nH]c2cc1C	107%
CC(=O)C1CCC2C3CC(C)=C4CC(O)CCC4(C)C3CCC12C (centres undefined)	111%
N=C(N)c1ccc(-c2ccc(-c3ccco3)o2)cc1F	34.1%
N#Cc1ccc(-c2ccc(-c3cccs3)o2)cc1F	77.2%

Structure (SMILES)	growth
O=C(Nc1cccc(-n2ccc3c(NC(=O)c4ccccc4)nccc32)c1)c1ccc(Cl)c(Cl)c1	-92.7% (active)
COc1ccc2nc3ccccc3c(NCc3ccc(C)cc3)c2c1	6.17% (active)
COc1cc(OC)cc(-c2ccc(-c3ccc(C(=N)N)s3)s2)c1	-73.9% (active)
O=C1c2cccc3cccc(c23)C(=O)N1CCCCCCCCCCN1C(=O)c2cccc3cccc(c23)C1=O	96.6%
O=C(CCCN1CCC(O)(c2ccc(Br)cc2)CC1)c1ccc(F)cc1	49.8%
O=C(c1ccc(OCCN2CCCCC2)cc1)c1c(-c2ccc(O)cc2)sc2cc(O)ccc12	70.2%
CCCCCc1c(C)[nH]c(/C=C2\N=C(c3ccc[nH]3)C=C2Oc2ccc(OC)cc2)c1C	-68.3% [100 µM] (active)
O=C(N/N=C/c1ccc([N+](=O)[O-])o1)c1ccc(O)cc1	82.5%
CCS(=O)(=O)Nc1cccc(Nc2c3cccc(C)c3nc3c(C)cccc23)c1OC	34.6%
CCN(C(=O)CCl)C(C)(C)C(SSSC(c1ccc(Cl)cc1)C(C)(C)N(CC)C(=O)CCl)c1ccc(Cl)cc1 (centres undefined)	48.6%
CCOC(=O)C(CCCCC(NC(C)=O)(C(=O)OCC)C(=O)OCC)(NC(C)=O)C(=O)OCC	102%
ClC1=NC(Cl)C(Cl)=N/C1=N\c1ncn[nH]1 (centres undefined)	-64.6% (active)
COc1cc2c(cc1OC)-c1cc(OC)c(OC)cc1C(CN(C)C)C2 (centres undefined)	41.6% [100 µM]
Oc1ccc(-c2nnc3c4[nH]ccc4ncn23)cc1	113%
COc1ccc(/C=N/NC(N)=S)c(OC)n1	94.4%
CC(C)(C)c1cc(C[P+](c2ccccc2)(c2ccccc2)c2ccccc2)cc(C(C)(C)C)c1O	11.7%
